Drawing on PubChem BioAssay AID493191 (Broad Institute, 2011), this text covers outcome for 75 molecules.

The campaign covered roughly 1,300 compounds. About 330 (25%) were called active. How the calls were made is not given here. Not all results are given here. Entries with a potency or affinity are not part of this list.

The nature of the experiment: MALME3 melanoma cell viability loss, dose response, orthogonal assay for MITF inhibitor project, CellTiter-Glo, cherry-picked (AID 493191). To be noted: CellTiter-Glo luminescence, 24 h; series mostly up to 35 µM. For orientation: In ATP-based viability assays light output follows the ATP content of the culture.
With `COc1ccc(C2C(C#N)=C(N)Oc3c2oc(CO)cc3=O)cc1` (stereo not given), the molecule was called inactive.

For `Cc1ccc(NC(=O)Cc2noc3ccccc23)cc1`, the outcome was inactive.

In the case of `COc1ccccc1C(=O)Nc1nc(-c2ccc(S(=O)(=O)N3CCOCC3)cc2)cs1`, the result was inactive.

`Cc1cnc(NC(=O)c2nn(C)cc2[N+](=O)[O-])s1`: the outcome was inactive.

In the case of `O=C(O)c1cccc(N/N=C/c2cccs2)c1`, the molecule was classed as inactive.

With `Cc1cc(C(=O)Nc2ccc([N+](=O)[O-])cn2)cs1`, the molecule was classed as inactive.

On to `O=C(N/N=C/c1cc([N+](=O)[O-])ccc1N1CCNCC1)c1ccc([N+](=O)[O-])cc1`, for which the call was inactive.

In the case of `O=C(O)c1cccc(N/N=C/c2ccc(OC(F)(F)F)cc2)c1`, the molecule was classed as inactive.

`c1cnc(SCCOc2ccc3c(c2)CCC3)nc1`: the molecule was called inactive.

`Cn1nnnc1Sc1ncnc2scc(-c3cccc(F)c3)c12`: the outcome was inactive.

Take `CC1CCCCC1NC(=O)/C(C#N)=C/c1ccccc1F` (stereo not given): the result was inactive.

`COc1cccc(NC(=O)c2cnn(-c3ccccc3)c2C)c1`: the call was inactive.

As for `CCOc1ccc(NC(=O)c2ccc3snnc3c2)cc1`, the molecule was called inactive.

In the case of `CCOc1ccc(-c2noc(CCC(=O)O)n2)cc1`, the result was inactive.

For the molecule `Cc1nc(NC(=O)/C=C/c2ccccc2)n[nH]1`, the molecule was called inactive.

As for `O=C(Nc1ccc(Cl)cc1)OCc1ccccn1`, the molecule was classed as inactive.

In the case of `COc1ccc(C(=O)Nc2ccc3ccccc3c2)cc1OC`, the outcome was inactive.

Take `O=C(Nc1ccc(N2CCOCC2)cc1)c1cnsn1`: the outcome was inactive.

`O=C(CCCCl)NC(=S)Nc1ccc(N2CCOCC2)cc1`: the molecule was called inactive.

Regarding `O=C(Nc1ccc2ncccc2c1)c1ccccc1Br`, the outcome was inactive.

Take `O=C(Nc1ccc2c(c1)OCCO2)c1coc2ccccc2c1=O`: the molecule was classed as inactive.

`Brc1cccc(/C=N/Nc2nn[nH]n2)c1`: the outcome was inactive.

Consider `CCN(CC)CC(=O)Nc1scc2c1c(=O)oc1ccccc12`, for which the molecule was classed as inactive.

Turning to `Cc1ccc(Nc2nnc(-c3ccccc3N)o2)cc1C`, the call was inactive.

In the case of `C=CCOc1ccc(/C=C/C(C)=N\O)cc1`, the result was inactive.

As to `O=C(c1cc2ccccc2oc1=O)N(Cc1ccccc1)C1CCS(=O)(=O)C1` (stereo not given), the call was inactive.

Take `COc1ccc(C(=O)NCC(=O)c2ccccc2)cc1`: the molecule was called inactive.

On to `NCCN1C(=O)S/C(=C\c2ccc3c(c2)OCO3)C1=O`, for which the call was inactive.

Take `CC(C)S(=O)(=O)c1csc(C(=O)Nc2ccc(F)cc2)c1N`: the molecule was classed as inactive.

Regarding `O=C(NCc1ccc2c(c1)OCO2)c1cc(=O)[nH]c2ccccc12`, the molecule was classed as inactive.

With `CN(C)c1ccc(NC(=S)c2ccccn2)cc1`, the molecule was classed as inactive.

Regarding `N/C(=N\OC(=O)c1ccc(Cl)cc1Cl)c1ccncc1`, the molecule was called inactive.

Turning to `Cc1ccc(-n2nnnc2Sc2nc([N+](=O)[O-])nn2C)c(C)c1`, the result was inactive.

`Cc1ccc(-n2cc(CNCCCn3cccn3)c(-c3cccc(C)c3)n2)cc1`: the outcome was inactive.

`C=C1C(=O)O[C@@]23[C@H]1CC[C@@H](C)[C@@H]2CC[C@@]1(C)O[C@@H]31`: the call was inactive.

Consider `Cc1ccc(C2CC(C(F)(F)F)n3nc(C(=O)NCc4c(C)nn(C)c4C)c(Cl)c3N2)cc1` (stereo not given), for which the outcome was inactive.

Turning to `Cn1c(/C=C/c2ccc(Cl)cc2)nc2ccccc2c1=O`, the molecule was classed as inactive.

Consider `COc1cccc(-c2csc3ncnc(Sc4nnnn4C)c23)c1`, for which the outcome was inactive.

For the molecule `Cc1ccc(-c2noc(CN3CCCCC3)n2)cc1`, the result was inactive.

In the case of `O=C(Nc1ccc(N2CCOCC2)c(Cl)c1)c1cccc(F)c1`, the molecule was classed as inactive.

Take `C=CCn1cccc(C(=O)Nc2ccc(C)c(Cl)c2)c1=O`: the outcome was inactive.

In the case of `Cc1ccc2nc(NC(=O)CSCC(=O)OCC(=O)c3ccccc3)sc2c1`, the call was inactive.

As to `O=C(O)c1ccc(N/N=C/c2ccc3nccnc3c2)cc1`, the call was inactive.

In the case of `Clc1nccnc1N/N=C/c1ccc(Br)cc1`, the outcome was inactive.

As to `CCSC1(SCC)N=C(N)C2(C#N)C(c3ccc(F)cc3)C12C#N` (stereo not given), the molecule was classed as inactive.

On to `O=C(COC(=O)c1ccc[nH]c1=O)Nc1ccc(N2CCCCC2)cc1`, for which the molecule was called inactive.

As for `CCOc1ccc(-c2nnc(-c3cccs3)o2)cc1OCC`, the molecule was called inactive.

Turning to `CCOC(=O)C1(Cc2cccc(OC)c2)CCCN(C(=O)CSC)C1` (stereo not given), the outcome was inactive.

Turning to `O=C(Cc1ccccc1)NCC(=O)N/N=C/c1ccc([N+](=O)[O-])s1`, the outcome was inactive.

Regarding `O=C(/C=C\c1ccccc1)NCC(=O)N/N=C/c1ccc(O)cc1O`, the result was inactive.

Consider `CCOc1ccc(NC(=O)CCC(=O)N/N=C/c2ccc([N+](=O)[O-])s2)cc1`, for which the molecule was called inactive.

In the case of `COc1ccc(NC(C)C(=O)N/N=C/c2ccc([N+](=O)[O-])s2)cc1` (stereo not given), the result was inactive.

On to `N/C(=N\OC(=O)c1cccc(F)c1)c1cccc([N+](=O)[O-])c1`, for which the molecule was called inactive.

Regarding `Cc1onc(-c2ccccc2)c1C(=O)N/N=C/c1ccc([N+](=O)[O-])s1`, the molecule was classed as inactive.

On to `COc1ccc(-c2csc(N(C)C(=O)c3ccco3)n2)cc1`, for which the result was inactive.

With `COCCn1c(C)cc(C(=O)COC(=O)c2ccccc2Br)c1C`, the result was inactive.

In the case of `CC(/C=C1\SC(=O)N(CCCC(=O)O)C1=O)=C\c1ccccc1`, the molecule was classed as inactive.

For `CCN(Cc1ccc(OC)c(F)c1)C(=O)CCl`, the outcome was inactive.

For the molecule `c1ccc(OCc2nc3ccccc3[nH]2)cc1`, the result was inactive.

With `N#CC1=C(c2ccccc2)/C(=C/c2ccccc2)OC1=O`, the molecule was classed as inactive.

Consider `COc1cccc2c1C(=O)C=C(C)C2=O`, for which the molecule was classed as inactive.

On to `Cc1cc(C=C2C(=O)c3ccccc3C2=O)c(C)n1-c1ccccc1`, for which the molecule was called inactive.

As for `O=C(O)c1ccccc1C(=O)Nc1ccc(Oc2cccc3ccccc23)cc1`, the molecule was called inactive.

With `Cc1ccc(N2C(=O)c3ccc(N)cc3C2=O)cc1C`, the call was inactive.

For `COc1ccc(/C=N/Nc2cc(C)nc(-n3nc(C)cc3C)n2)c(OC)c1`, the result was inactive.

As to `O=C1CCC2S/C(=C/Nc3ccc(C(F)(F)F)cc3)C(=O)N12` (stereo not given), the call was inactive.

As for `Cc1nc(C)c(C(=O)N/N=C/c2cc(Br)ccc2O)s1`, the molecule was called inactive.

With `CC(C)C(=O)NC(c1ccco1)c1ccc2cccnc2c1O` (stereo not given), the result was inactive.

`C=CCn1c(C)cc(C2=NNC(=NC(C)(C)C)SC2)c1C`: the call was inactive.

On to `C=CCN=C1NN=C(c2ccc3c(c2)OCCO3)CS1`, for which the molecule was classed as inactive.

Regarding `COc1ccccc1NC(=O)c1cnc(SCC(=O)NCC2CCCO2)n(C)c1=O` (stereo not given), the molecule was classed as inactive.

As to `Cc1nc(Sc2nnnn2C)c2c3c(sc2n1)CCC3`, the molecule was classed as inactive.

As to `COCCNC(=O)/C(C#N)=C/c1cccc(/C=C(\C#N)C(=O)NCCOC)c1`, the call was inactive.

For the molecule `CCOCCCNC(=O)/C(C#N)=C/c1ccc(Cl)c([N+](=O)[O-])c1`, the result was inactive.

For the molecule `CCCOc1ccc(C(=O)Nc2ccc3c(c2)OCCO3)cc1`, the molecule was classed as inactive.
